About 83,000 compounds went through this panel and 20% of them were active in at least one assay; those are over-represented in the sample as a whole.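 The test compound was applied at a single concentration to cells in 96-well plates for 48 hours, and percent growth was recorded.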 A number with no mark means an inactive call. The source made the active and inactive calls. The calls were made as follows: active = growth percent below 10; inactive = the rest.

Some test systems named below: NCI-H23 lung; NCI-H226 lung; NCI-H322M lung; HOP-62 NSCLC; NCI-H460 lung; A549/ATCC NSCLC; 786-0 renal; COLO 205 colon; DU-145 prostate; K-562 leukemia; MALME-3M melanoma; MDA-MB-231 breast; RXF 393 renal; SF-268 CNS; SF-295 CNS; SF-539 CNS; UACC-257 melanoma; M14 melanoma.
Common to all, as to assay: NCI-60 one-dose screen, 48 h (100 = growth as untreated, 0 = no growth, -100 = all killed)
Settings in all cases: 10 µM unless noted

Consider `S=C(N/N=C/c1cc(Cl)cc(Cl)c1)NC12CC3CC(CC(C3)C1)C2`, for which the growth in the assay with NCI-H23 lung is 97.8%; in the assay on NCI-H226 lung, 79.6%; in the assay with NCI-H322M lung, 62.2%; with HOP-62 NSCLC it was 78.2%; with NCI-H460 lung, 34.4%; in the assay on A549/ATCC NSCLC, 45%. In addition, the growth in the assay on 786-0 renal is 71%; in the assay with COLO 205 colon it was 68.8%; in the assay on DU-145 prostate, 77.4%; in the assay with K-562 leukemia it was 79.5%; in the assay on MALME-3M melanoma it was 54.6%; in the assay on MDA-MB-231 breast, 52.6%. Besides, the growth was 67.2% in the assay with RXF 393 renal; 64.6% with SF-268 CNS; 35.1% in the assay on SF-295 CNS; 68.9% in the assay with SF-539 CNS; 83% in the assay with UACC-257 melanoma; 89% in the assay with M14 melanoma.

`BrCCCOc1ccc(Oc2ccc(OCCCBr)cc2)cc1`: the growth is 109% with NCI-H23 lung; 99.6% in the assay on NCI-H226 lung; 123% with NCI-H322M lung; 108% in the assay on HOP-62 NSCLC; 105% in the assay with NCI-H460 lung; 94.7% in the assay on A549/ATCC NSCLC. Further, the growth in the assay with 786-0 renal is 88.9%; in the assay with COLO 205 colon, 134%; in the assay with DU-145 prostate it was 116%; in the assay on K-562 leukemia it was 109%; in the assay on MALME-3M melanoma, 117%; in the assay with MDA-MB-231 breast, 104%. In addition, the growth in the assay on RXF 393 renal was 80.8%; in the assay with SF-268 CNS it was 111%; in the assay with SF-295 CNS, 116%; in the assay with SF-539 CNS it was 113%; with UACC-257 melanoma, 90.4%; with M14 melanoma, 102%.

With `Clc1ccc(I)c2ccccc12`, the growth in the assay on NCI-H23 lung was 106%; in the assay on NCI-H226 lung, 103%; with NCI-H322M lung, 95.3%; with HOP-62 NSCLC, 103%; with NCI-H460 lung, 112%; in the assay with A549/ATCC NSCLC, 108%. For the same molecule, the growth is 93.4% in the assay with 786-0 renal; 110% in the assay with COLO 205 colon; 111% in the assay on DU-145 prostate; 102% in the assay with K-562 leukemia; 97.6% in the assay on MALME-3M melanoma; 110% with MDA-MB-231 breast. Also, the growth was 113% with RXF 393 renal; 101% in the assay on SF-268 CNS; 102% in the assay with SF-295 CNS; 105% in the assay on SF-539 CNS; 101% in the assay with UACC-257 melanoma; 101% in the assay with M14 melanoma.

In the case of `CC(C)OCC1CO1` (centres undefined), the growth in the assay with NCI-H23 lung was 110%; with NCI-H226 lung, 101%; in the assay with NCI-H322M lung, 100%; in the assay on HOP-62 NSCLC, 102%; in the assay on NCI-H460 lung it was 97.7%; in the assay on A549/ATCC NSCLC, 106%. Also, the growth is 113% in the assay with 786-0 renal; 104% in the assay with COLO 205 colon; 114% in the assay with DU-145 prostate; 109% with K-562 leukemia; 86.8% in the assay on MALME-3M melanoma; 107% in the assay on MDA-MB-231 breast. The growth is 119% in the assay on RXF 393 renal; 99.9% in the assay with SF-268 CNS; 78.2% in the assay with SF-295 CNS; 95.1% with SF-539 CNS; 102% in the assay with UACC-257 melanoma; 102% in the assay with M14 melanoma.

As to `Nc1nc2cc(O)ccc2n2cc3c(F)cccc3c12`, the growth was 40.9% in the assay with NCI-H23 lung; 54.8% in the assay on NCI-H226 lung; 32.5% with NCI-H322M lung; 24.9% with HOP-62 NSCLC; 2.35% (active) in the assay with NCI-H460 lung; 22.6% in the assay on A549/ATCC NSCLC. Besides, the growth in the assay on 786-0 renal is 27.6%; in the assay with COLO 205 colon it was 55.1%; in the assay with DU-145 prostate, 33.4%; in the assay with K-562 leukemia, 29.4%; in the assay on MALME-3M melanoma it was 33.3%; in the assay on MDA-MB-231 breast it was 38.8%. The growth in the assay with RXF 393 renal was 5.51% (active); with SF-268 CNS, 19.1%; with SF-295 CNS, 11.9%; in the assay on SF-539 CNS it was 13.7%; with UACC-257 melanoma it was 50.9%; in the assay with M14 melanoma, 23%.

As to `CC(=O)/C(=C\c1c(-c2ccccc2)[nH]c2ccccc12)S(=O)(=O)c1ccccc1`, the growth with NCI-H23 lung is -19.8% (active); in the assay on NCI-H226 lung, 23.2%; in the assay on NCI-H322M lung, 43.1%; in the assay on HOP-62 NSCLC, 6.39% (active); in the assay with NCI-H460 lung, 2.86% (active); with A549/ATCC NSCLC it was 19.6%. Moreover, the growth in the assay with 786-0 renal is 9.85% (active); in the assay with COLO 205 colon, 12%; with DU-145 prostate it was -18.7% (active); in the assay on K-562 leukemia, -53.4% (active); in the assay on MALME-3M melanoma, 62.6%; in the assay with MDA-MB-231 breast, 4.14% (active). For the same molecule, the growth in the assay on RXF 393 renal is -28.2% (active); in the assay on SF-268 CNS, 7.87% (active); with SF-295 CNS, -41.4% (active); in the assay with SF-539 CNS, -38.1% (active); in the assay on UACC-257 melanoma, -6.16% (active); in the assay with M14 melanoma, 5% (active).

In the case of `O=C(/C(Br)=C/c1ccccc1)c1ccccc1`, the growth was 93.3% in the assay on NCI-H23 lung; 110% in the assay on NCI-H226 lung; 107% in the assay with NCI-H322M lung; 80.3% in the assay with HOP-62 NSCLC; 84.9% in the assay on NCI-H460 lung; 78.6% with A549/ATCC NSCLC. Also, the growth was -90.5% (active) with 786-0 renal; -70.8% (active) in the assay on COLO 205 colon; 64.1% with DU-145 prostate; -1.65% (active) in the assay with K-562 leukemia; -36.9% (active) with MALME-3M melanoma; 42.6% in the assay on MDA-MB-231 breast. Besides, the growth in the assay with RXF 393 renal was -58.2% (active); in the assay on SF-268 CNS it was 78.9%; in the assay on SF-295 CNS, 103%; with SF-539 CNS, -41.7% (active); in the assay with UACC-257 melanoma it was -5.24% (active); in the assay with M14 melanoma, -95.4% (active).

With `O=C(Nc1ccc(-n2cc(-c3ccncc3)c(-c3ccc(Cl)c(O)c3)n2)cc1)c1ccc(Cl)c(Cl)c1`, the growth in the assay with NCI-H23 lung was 45.7%; in the assay on NCI-H226 lung, 107%; in the assay with NCI-H322M lung, 97.1%; with HOP-62 NSCLC it was 6.9% (active); in the assay with NCI-H460 lung, 8.3% (active); with A549/ATCC NSCLC it was 43.6%. For the same molecule, the growth in the assay with 786-0 renal is -63.5% (active); in the assay on COLO 205 colon, 51.9%; with DU-145 prostate, 61.8%; in the assay on K-562 leukemia, 10.3%; in the assay on MALME-3M melanoma, 43.6%; in the assay on MDA-MB-231 breast, 31.5%. The growth is -52.1% (active) in the assay on RXF 393 renal; 61.1% in the assay on SF-268 CNS; -50.3% (active) in the assay with SF-295 CNS; 23.5% with SF-539 CNS; 58.6% in the assay with UACC-257 melanoma; -65.8% (active) with M14 melanoma.

Values taken from PubChem BioAssay (NCI).
